These results are taken from article PMC11006913.

What all share (assay): PBM; 200 nM protein, PBS
Common to all, as to conditions: dsDNA, one strand shown

Test [1] deals with HOXA2 (Homo sapiens, UniProt O43364 129-215, R185T).
Test [2] concerns the target HOXA2 (Homo sapiens, UniProt O43364 129-215, R185K).
Test [3] deals with HOXA2 (Homo sapiens, UniProt O43364 129-215, Y150S).
Test [4] deals with HOXA2 (Homo sapiens, UniProt O43364 129-215).
Test [5] concerns the target VAX1 (Homo sapiens, UniProt Q5SQQ9 86-172).
For test [6], the target named is VAX1 (Homo sapiens, UniProt Q5SQQ9 86-172, T142I).
Test [7] deals with VAX1 (Homo sapiens, UniProt Q5SQQ9 86-172, K157R).
The next test has as its target ALX1 (Homo sapiens, UniProt Q15699 118-204, L144R).
For another test, the target named is CRX (Homo sapiens, UniProt O43186 26-111, R41L).
The target in test [8] is NKX3-2 (Homo sapiens, UniProt P78367 192-278, P234S).
For test [9], the target named is NKX3-2 (Homo sapiens, UniProt P78367 192-278).
NKX3-2 (Homo sapiens, UniProt P78367 192-278), sequence (P78367 192-278): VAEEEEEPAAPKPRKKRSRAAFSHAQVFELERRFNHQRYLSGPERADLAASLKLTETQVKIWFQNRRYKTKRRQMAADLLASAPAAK

VAX1 (Homo sapiens, UniProt Q5SQQ9 86-172), sequence (Q5SQQ9 86-172): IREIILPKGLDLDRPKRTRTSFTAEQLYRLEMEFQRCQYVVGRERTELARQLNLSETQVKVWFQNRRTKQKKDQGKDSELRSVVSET
VAX1 (Homo sapiens, UniProt Q5SQQ9 86-172, T142I), sequence (Q5SQQ9 86-172 T142I): as the sequence (Q5SQQ9 86-172) above, with T57I counted along it
HOXA2 (Homo sapiens, UniProt O43364 129-215, R185T), sequence (O43364 129-215 R185T): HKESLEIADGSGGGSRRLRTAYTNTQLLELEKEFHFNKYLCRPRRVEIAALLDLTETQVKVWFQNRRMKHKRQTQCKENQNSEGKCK
HOXA2 (Homo sapiens, UniProt O43364 129-215), sequence (O43364 129-215): as the sequence (O43364 129-215 R185T) above, with T57R counted along it
VAX1 (Homo sapiens, UniProt Q5SQQ9 86-172, K157R), sequence (Q5SQQ9 86-172 K157R): as the sequence (Q5SQQ9 86-172) above, with K72R counted along it
HOXA2 (Homo sapiens, UniProt O43364 129-215, R185K), sequence (O43364 129-215 R185K): as the sequence (O43364 129-215 R185T) above, with T57K counted along it
HOXA2 (Homo sapiens, UniProt O43364 129-215, Y150S), sequence (O43364 129-215 Y150S): as the sequence (O43364 129-215 R185T) above, with Y22S, T57R counted along it
NKX3-2 (Homo sapiens, UniProt P78367 192-278, P234S), sequence (P78367 192-278 P234S): as the sequence (P78367 192-278) above, with P43S counted along it
ALX1, sequence (Q15699 118-204 L144R): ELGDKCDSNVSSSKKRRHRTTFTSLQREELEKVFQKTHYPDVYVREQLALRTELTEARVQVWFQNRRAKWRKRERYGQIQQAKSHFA
CRX, sequence (O43186 26-111 R41L): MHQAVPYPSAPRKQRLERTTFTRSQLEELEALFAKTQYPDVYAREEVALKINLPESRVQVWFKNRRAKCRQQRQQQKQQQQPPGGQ

Turning to AATCAGCT, the binding signal with HOXA2 [1] was 10.1 upbm affinity estimate (log intensity, higher = more binding, comparable within an allelic series); with HOXA2 [2], 11.9 upbm affinity estimate (log intensity, higher = more binding, comparable within an allelic series); with HOXA2 [3] it was 10.7 upbm affinity estimate (log intensity, higher = more binding, comparable within an allelic series); with HOXA2 [4], 9.77 upbm affinity estimate (log intensity, higher = more binding, comparable within an allelic series).
Take CAGCCACG: the binding signal with HOXA2 [1] is 7.22 upbm affinity estimate (log intensity, higher = more binding, comparable within an allelic series); in the test with HOXA2 [2] it was 10.5 upbm affinity estimate (log intensity, higher = more binding, comparable within an allelic series); with HOXA2 [3], 10.4 upbm affinity estimate (log intensity, higher = more binding, comparable within an allelic series); with HOXA2 [4] it was 7.24 upbm affinity estimate (log intensity, higher = more binding, comparable within an allelic series).
CCCCCACC: the binding signal with HOXA2 [1] is 6.87 upbm affinity estimate (log intensity, higher = more binding, comparable within an allelic series); in the test with HOXA2 [2] it was 9.85 upbm affinity estimate (log intensity, higher = more binding, comparable within an allelic series); with HOXA2 [3], 10.3 upbm affinity estimate (log intensity, higher = more binding, comparable within an allelic series); with HOXA2 [4], 6.86 upbm affinity estimate (log intensity, higher = more binding, comparable within an allelic series).
On to CCTGCCAC, for which the binding signal with HOXA2 [1] is 7.29 upbm affinity estimate (log intensity, higher = more binding, comparable within an allelic series); in the test with HOXA2 [2], 10.3 upbm affinity estimate (log intensity, higher = more binding, comparable within an allelic series); with HOXA2 [3], 10.6 upbm affinity estimate (log intensity, higher = more binding, comparable within an allelic series); with HOXA2 [4] it was 7.12 upbm affinity estimate (log intensity, higher = more binding, comparable within an allelic series).
CAATCACA: the binding signal with HOXA2 [1] was 9.53 upbm affinity estimate (log intensity, higher = more binding, comparable within an allelic series); with HOXA2 [2], 11.8 upbm affinity estimate (log intensity, higher = more binding, comparable within an allelic series); in the test with HOXA2 [3] it was 10.8 upbm affinity estimate (log intensity, higher = more binding, comparable within an allelic series); with HOXA2 [4], 9.4 upbm affinity estimate (log intensity, higher = more binding, comparable within an allelic series).
As to GCTCATTA, the binding signal with HOXA2 [1] is 12.7 upbm affinity estimate (log intensity, higher = more binding, comparable within an allelic series); with HOXA2 [2], 13.2 upbm affinity estimate (log intensity, higher = more binding, comparable within an allelic series); with VAX1 [5] it was 13.1 upbm affinity estimate (log intensity, higher = more binding, comparable within an allelic series); with VAX1 [6], 12.8 upbm affinity estimate (log intensity, higher = more binding, comparable within an allelic series); with HOXA2 [3], 10.5 upbm affinity estimate (log intensity, higher = more binding, comparable within an allelic series); with HOXA2 [4], 12.5 upbm affinity estimate (log intensity, higher = more binding, comparable within an allelic series). In addition, the binding signal with VAX1 [7] is 12.7 upbm affinity estimate (log intensity, higher = more binding, comparable within an allelic series).
Take GGTAACGA: the binding signal is 9.98 upbm affinity estimate (log intensity, higher = more binding, comparable within an allelic series) in the test with HOXA2 [1]; 12.2 upbm affinity estimate (log intensity, higher = more binding, comparable within an allelic series) with HOXA2 [2]; 10.8 upbm affinity estimate (log intensity, higher = more binding, comparable within an allelic series) with HOXA2 [3]; 10 upbm affinity estimate (log intensity, higher = more binding, comparable within an allelic series) with HOXA2 [4].
Take CTGATTAA: the binding signal was 11.9 upbm affinity estimate (log intensity, higher = more binding, comparable within an allelic series) in the test with HOXA2 [1]; 12.9 upbm affinity estimate (log intensity, higher = more binding, comparable within an allelic series) in the test with HOXA2 [2]; 11.1 upbm affinity estimate (log intensity, higher = more binding, comparable within an allelic series) with ALX1; 10.8 upbm affinity estimate (log intensity, higher = more binding, comparable within an allelic series) with HOXA2 [3]; 11.5 upbm affinity estimate (log intensity, higher = more binding, comparable within an allelic series) with HOXA2 [4].
With ACTAATGC, the binding signal with HOXA2 [1] was 10.2 upbm affinity estimate (log intensity, higher = more binding, comparable within an allelic series); with HOXA2 [2], 12.2 upbm affinity estimate (log intensity, higher = more binding, comparable within an allelic series); with HOXA2 [3], 10.7 upbm affinity estimate (log intensity, higher = more binding, comparable within an allelic series); with CRX, 10.1 upbm affinity estimate (log intensity, higher = more binding, comparable within an allelic series); with HOXA2 [4], 10.5 upbm affinity estimate (log intensity, higher = more binding, comparable within an allelic series).
Take CTCATTAC: the binding signal in the test with HOXA2 [1] is 12.5 upbm affinity estimate (log intensity, higher = more binding, comparable within an allelic series); with HOXA2 [2], 13.2 upbm affinity estimate (log intensity, higher = more binding, comparable within an allelic series); in the test with VAX1 [5] it was 13 upbm affinity estimate (log intensity, higher = more binding, comparable within an allelic series); with VAX1 [6], 12.7 upbm affinity estimate (log intensity, higher = more binding, comparable within an allelic series); in the test with HOXA2 [3] it was 10.8 upbm affinity estimate (log intensity, higher = more binding, comparable within an allelic series); in the test with HOXA2 [4] it was 12.3 upbm affinity estimate (log intensity, higher = more binding, comparable within an allelic series). Also, the binding signal in the test with VAX1 [7] is 12.8 upbm affinity estimate (log intensity, higher = more binding, comparable within an allelic series).
For AATTGCTC, the binding signal is 10.4 upbm affinity estimate (log intensity, higher = more binding, comparable within an allelic series) with HOXA2 [1]; 12 upbm affinity estimate (log intensity, higher = more binding, comparable within an allelic series) with HOXA2 [2]; 10.6 upbm affinity estimate (log intensity, higher = more binding, comparable within an allelic series) with HOXA2 [3]; 10.2 upbm affinity estimate (log intensity, higher = more binding, comparable within an allelic series) in the test with HOXA2 [4].
Turning to AGAGCCCC, the binding signal is 7.28 upbm affinity estimate (log intensity, higher = more binding, comparable within an allelic series) with HOXA2 [1]; 10.2 upbm affinity estimate (log intensity, higher = more binding, comparable within an allelic series) with HOXA2 [2]; 10.3 upbm affinity estimate (log intensity, higher = more binding, comparable within an allelic series) in the test with HOXA2 [3]; 7.25 upbm affinity estimate (log intensity, higher = more binding, comparable within an allelic series) in the test with HOXA2 [4].
Turning to AGTTAACG, the binding signal with HOXA2 [1] was 9.97 upbm affinity estimate (log intensity, higher = more binding, comparable within an allelic series); with HOXA2 [2], 12.2 upbm affinity estimate (log intensity, higher = more binding, comparable within an allelic series); with HOXA2 [3] it was 10.7 upbm affinity estimate (log intensity, higher = more binding, comparable within an allelic series); in the test with HOXA2 [4], 9.96 upbm affinity estimate (log intensity, higher = more binding, comparable within an allelic series).
As for GAGCCCGC, the binding signal with HOXA2 [1] is 7.09 upbm affinity estimate (log intensity, higher = more binding, comparable within an allelic series); in the test with HOXA2 [2], 10.2 upbm affinity estimate (log intensity, higher = more binding, comparable within an allelic series); with HOXA2 [3], 10.4 upbm affinity estimate (log intensity, higher = more binding, comparable within an allelic series); with HOXA2 [4], 7.5 upbm affinity estimate (log intensity, higher = more binding, comparable within an allelic series).
Consider CTACATTA, for which the binding signal in the test with HOXA2 [1] is 10.6 upbm affinity estimate (log intensity, higher = more binding, comparable within an allelic series); with HOXA2 [2], 12.2 upbm affinity estimate (log intensity, higher = more binding, comparable within an allelic series); in the test with HOXA2 [3] it was 10.8 upbm affinity estimate (log intensity, higher = more binding, comparable within an allelic series); with HOXA2 [4], 10.8 upbm affinity estimate (log intensity, higher = more binding, comparable within an allelic series).
Consider GGGAGCCC, for which the binding signal was 7.4 upbm affinity estimate (log intensity, higher = more binding, comparable within an allelic series) with HOXA2 [1]; 10.3 upbm affinity estimate (log intensity, higher = more binding, comparable within an allelic series) with HOXA2 [2]; 7.23 upbm affinity estimate (log intensity, higher = more binding, comparable within an allelic series) with VAX1 [5]; 7.09 upbm affinity estimate (log intensity, higher = more binding, comparable within an allelic series) with VAX1 [6]; 10.5 upbm affinity estimate (log intensity, higher = more binding, comparable within an allelic series) with HOXA2 [3]; 7.35 upbm affinity estimate (log intensity, higher = more binding, comparable within an allelic series) with HOXA2 [4]. The binding signal with VAX1 [7] was 7.13 upbm affinity estimate (log intensity, higher = more binding, comparable within an allelic series).
Regarding AACCGGGC, the binding signal in the test with HOXA2 [1] was 7.08 upbm affinity estimate (log intensity, higher = more binding, comparable within an allelic series); in the test with HOXA2 [2], 10.3 upbm affinity estimate (log intensity, higher = more binding, comparable within an allelic series); with HOXA2 [3] it was 10.3 upbm affinity estimate (log intensity, higher = more binding, comparable within an allelic series); in the test with NKX3-2 [8] it was 10.4 upbm affinity estimate (log intensity, higher = more binding, comparable within an allelic series); in the test with HOXA2 [4] it was 7.35 upbm affinity estimate (log intensity, higher = more binding, comparable within an allelic series); with NKX3-2 [9] it was 10.4 upbm affinity estimate (log intensity, higher = more binding, comparable within an allelic series).
As for AGAATTAT, the binding signal with HOXA2 [1] was 9.79 upbm affinity estimate (log intensity, higher = more binding, comparable within an allelic series); in the test with HOXA2 [2], 11.6 upbm affinity estimate (log intensity, higher = more binding, comparable within an allelic series); in the test with HOXA2 [3], 10.7 upbm affinity estimate (log intensity, higher = more binding, comparable within an allelic series); in the test with HOXA2 [4], 9.68 upbm affinity estimate (log intensity, higher = more binding, comparable within an allelic series).
On to GCAACCCC, for which the binding signal with HOXA2 [1] was 7.26 upbm affinity estimate (log intensity, higher = more binding, comparable within an allelic series); with HOXA2 [2], 10.1 upbm affinity estimate (log intensity, higher = more binding, comparable within an allelic series); in the test with HOXA2 [3] it was 10.4 upbm affinity estimate (log intensity, higher = more binding, comparable within an allelic series); with HOXA2 [4], 7.17 upbm affinity estimate (log intensity, higher = more binding, comparable within an allelic series).
Consider CAGTTAAG, for which the binding signal with HOXA2 [1] is 9.01 upbm affinity estimate (log intensity, higher = more binding, comparable within an allelic series); with HOXA2 [2] it was 11.5 upbm affinity estimate (log intensity, higher = more binding, comparable within an allelic series); in the test with HOXA2 [4], 8.89 upbm affinity estimate (log intensity, higher = more binding, comparable within an allelic series).
